Assay results taken from PubChem BioAssay.
Inconclusive results are not listed. The source made the active and inactive calls. Unless noted, no cut-off is given here; in the data, nearly all actives have AC50 up to about 27 µM.

Test: growth inhibition of DIPG glioma cells, dose response, cell-based, SU-DIPG-XIII, MIPE4.0, CellTiter-Glo, qHTS (AID 1347061; cut-off not given, nearly all actives have AC50 up to about 37 µM;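 note: cells exposed to compound for 48 hours before readout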)
Settings: SU-DIPG-XIII viability, CellTiter-Glo ATP luminescence

For `O=c1cc(N2CCOCC2)oc2c(-c3ccccc3)cccc12`, which outcome is on record?
Its outcome is “inactive”.

For `Oc1ccc(-c2nc(-c3ccc(F)cc3)c(-c3ccncc3)[nH]2)cc1`, which AC50 is on record?
The AC50 was 5.9 µM (active).

With `O=C(c1ccc(Nc2nccc(-c3cc4ccccc4s3)n2)cc1)N1CCC(N2CCCC2)CC1` as the compound, how does the AC50 read?
Its AC50 is 23.5 µM (active).

With `C[C@H](NC(=O)Cc1cc(F)cc(F)c1)C(=O)N[C@H](C(=O)OC(C)(C)C)c1ccccc1` as the compound, how does the outcome read?
The outcome was “inactive”.

For `Cc1ccc(NC(=O)c2cccc(N(C)C)c2)cc1NC(=O)c1ccc(O)cc1`, which AC50 is on record?
Its AC50 is 0.662 µM (active).

With `O=C1c2ccccc2-c2n[nH]c3cccc1c23` as the compound, how does the outcome read?
The outcome was “inactive”.

Test: growth inhibition of DIPG glioma cells, dose response, cell-based, JHH-DIPG-1, MIPE4.0, CellTiter-Glo, qHTS (AID 1347062);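 for AC50: cells exposed to compound for two days before readout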
Settings: JHH-DIPG-1 viability, CellTiter-Glo ATP luminescence

With `O=C(/C=C/c1c(C(=O)O)[nH]c2cc(Cl)cc(Cl)c12)Nc1ccccc1` as the compound, how does the outcome read?
The outcome was “inactive”.

Which outcome does the source give for `COc1ccc(-c2oc3cc(OC)ccc3c2C(=O)c2ccc(C#N)cc2)cc1` here?
The outcome was “inactive”.

Which outcome does the source give for `FC(F)(F)c1ccc(/C=C/c2nc(COc3ccc(CCCCn4ccnn4)cc3)co2)cc1` here?
Its outcome is “inactive”.

With `C[C@@H](N)C1CCC(C(=O)Nc2ccncc2)CC1` (some centres not stated) as the compound, how does the outcome read?
Its outcome is “inactive”.

With `Cc1cccc(C#Cc2ccccc2)n1` as the compound, how does the outcome read?
Its outcome is “inactive”.

Which outcome does the source give for `Nc1nccc(-c2ccc3noc(-c4ccc(Cl)cc4)c3c2)n1` here?
Its outcome is “inactive”.

With `Nc1ncnc2c1ncn2[C@@H]1O[C@H](CO)C[C@H]1O` as the compound, how does the outcome read?
The outcome was “inactive”.

With `NC(=O)c1ccc(-c2nc(-c3ccc4c(c3)OCCO4)c(-c3ccccn3)[nH]2)cc1` as the compound, how does the outcome read?
The outcome was “inactive”.

Which outcome does the source give for `COc1ccc(Nc2nccc(NCCO)n2)cc1` here?
Its outcome is “inactive”.

With `CC(C)(C)/[N+]([O-])=C/c1ccc(S(=O)(=O)O)cc1S(=O)(=O)O` as the compound, how does the outcome read?
The outcome was “inactive”.

With `CC(C)c1onc(-c2c(Cl)cccc2Cl)c1COc1ccc(/C=C/c2cccc(C(=O)O)c2)c(Cl)c1` as the compound, how does the outcome read?
The outcome was “inactive”.

With `N#C/C(=C\c1ccc(O)c(O)c1)C(=O)NCc1ccccc1` as the compound, how does the outcome read?
The outcome was “inactive”.

Which outcome does the source give for `CCOC(=O)C(C)Oc1cccc2c(=O)n(CC(=O)Nc3ccc4c(c3)OCCO4)ccc12` (configuration not stated) here?
The outcome was “inactive”.

With `Clc1ccc(-c2nc3sccn3c2/C=N/OCc2ccc(Cl)c(Cl)c2)cc1` as the compound, how does the outcome read?
Its outcome is “inactive”.

For `Oc1ccc(-c2nc(-c3ccc(F)cc3)c(-c3ccncc3)[nH]2)cc1`, which outcome is on record?
Its outcome is “inactive”.

With `O=C(c1ccc(Nc2nccc(-c3cc4ccccc4s3)n2)cc1)N1CCC(N2CCCC2)CC1` as the compound, how does the AC50 read?
Its AC50 is 18.7 µM (active).

With `CC(C)(Sc1ccc(CCN(CCCCC2CCCCC2)C(=O)NC2CCCCC2)cc1)C(=O)O` as the compound, how does the outcome read?
Its outcome is “inactive”.

With `C[C@H](NC(=O)Cc1cc(F)cc(F)c1)C(=O)N[C@H](C(=O)OC(C)(C)C)c1ccccc1` as the compound, how does the outcome read?
The outcome was “inactive”.

With `Cc1ccc(NC(=O)c2cccc(N(C)C)c2)cc1NC(=O)c1ccc(O)cc1` as the compound, how does the AC50 read?
The AC50 was 3.32 µM (active).

For `O=C(O)Cc1cccc(OCCCN(Cc2cccc(C(F)(F)F)c2Cl)CC(c2ccccc2)c2ccccc2)c1`, which outcome is on record?
Its outcome is “inactive”.

For `O=C1c2ccccc2-c2n[nH]c3cccc1c23`, which outcome is on record?
The outcome was “inactive”.
